Bioassay records as filed in PubChem.
IL-1B inflam inh: blocks inflammasome-driven IL-1 beta release; THP-1 LPS/ATP IL-1B secretion, AlphaLISA, 16 h; stronger effect = lower value; activity change, % at 57.5 µM; 360,000 tested, 4.7% active; AID 743279; in the data active = activity change below about -50%; inconclusive = mostly about -30% to -49%
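Secreted IL-1B measured by AlphaLISA bead assay after 16 h compound exposure of THP-1 cells; compounds (final up to 57.5 uM) added 1 h before LPS (250 ng/mL) and ATP (1.25 mM) stimulation; lower signal means less secretion.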
ELG1 DNA repair: ELG1-dependent DNA repair inhibition | HEK293T ELG1-luciferase reporter, luminescence, 16 h; DNA damage induced by 5-fluorouridine | Potency, µM (top dose mostly 46.1 µM), for the others: at the top dose activity change, negative = inhibition, most hits filed as inhibitors | 330,000 tested, 2.3% active | AID 504467; also: potency is read from the fitted curve at half-maximal effect; nearly all actives have a fitted effect of over 55% in size
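Cells (2,000 per well) received 5-fluorouridine plus test compound or DMSO and were incubated 16 hr at 37 °C, 5% CO2. Luciferase activity was read by luminescence 30 min after ONE-Glo addition; signal suppression marked inhibition of damage-induced ELG1 function.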
DT40 TDP1 CPT: growth inhibition of DT40 Tdp1-/-;hTDP1 cells with camptothecin (screen for TDP1 inhibitors). chicken DT40 Tdp1-/-;hTDP1 cells + 20 nM CPT, ATP luminescence, 48 h. Potency, µM (doses to about 46.2 µM), inactives show at the top dose activity change, negative = growth inhibition, usual class: inhibitors. 420,000 tested, 12% active. AID 686979; also: potency is read from the fitted curve at half-maximal effect; nearly all actives have a fitted effect of over 55% in size
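Cell growth measured by CellTiter-Glo luminescence after a minimum 48 h, 37 C compound exposure with 20 nM CPT in Tdp1-knockout DT40 cells stably expressing hTDP1, seeded 400/well; qHTS titration format.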
HT1080NT lethal: kills 2HG-producing HT-1080-NT fibrosarcoma cells; 360,000 tested, 1.6% active; Potency, µM (series often up to 46.1 µM), for the others: top-dose activity, negative = less viability, hits mostly cytotoxic; HT-1080-NT fibrosarcoma viability, CellTiter-Glo ATP luminescence, 48 h; AID 686970;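 also: NT is the 2HG producing partner of a matched IDH1 knockdown line; potency is read from the fitted curve at half-maximal effect; 0% = DMSO-treated cells and -100% = media-only wells without cells; nearly all actives have a fitted effect of over 55% in size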
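Read-out is CellTiter-Glo luminescence after 10 minutes at room temperature, following 48 hours' compound treatment of HT-1080-NT cells (750 cells/well, RPMI, 5% FBS, 37 degrees C).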
HT1080 IDH1KD tx: HT-1080 IDH1 knockdown cell toxicity (counter line). HT-1080 IDH1 knockdown viability, ATP luminescence, 48 h. Potency, µM (highest dose often 46.1 µM), for the others: at the highest dose activity, negative = toxicity, hits mostly cytotoxic. 360,000 tested, 2% active. AID 686971;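 also: potency is read from the fitted curve at half-maximal effect; 0% = DMSO wells and -100% = cell-free medium wells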
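Assay cells: HT-1080 with IDH1 knockdown, 750 per well, RPMI/5% FBS. Exposure: 48 h at 37 °C following 2 h pre-incubation. Read: CellTiter-Glo luminescence; fitted concentration-response, curve class assigned.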
TDP1 cell noCPT: qHTS for Inhibitors of human tyrosyl-DNA phosphodiesterase 1 (TDP1): qHTS in cells in absence of CPT. DT40 Tdp1-/- hTDP1 cells, no CPT, ATP luminescence, 48 h. Potency, µM (highest dose often 46.2 µM), inactives show at the highest dose activity change, negative = growth inhibition, most hits filed as inhibitors. 420,000 tested, 15% active; also: potency is read from the fitted curve at half-maximal effect; nearly all actives have a fitted effect of over 55% in size
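Readout: luminescence from CellTiter-Glo after 30 min in the dark at RT. Cells: DT40 Tdp1-/- with stable hTDP1, 400/well. Exposure: compounds alone, ≥48 hr, 37 °C.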
Numbers without * were called inactive; u = inconclusive; x = not tested or not shown; [ ] = another dose, or the depositor's remark. Rows were chosen to be rich in hits. Some 19% of all compounds tested hit in one or more screens of this group. Unless noted, calls follow the shape of the dose curve; as a rule, active = well fitted curve in the direction sought with a large enough effect; inconclusive = small, poorly fitted or top-dose-only effect, or another doubt; inactive = no such curve, though single readings can be large; an effect the other way counts as inactive or inconclusive. Unless noted, % is scaled to controls: 0 for no effect and ±100 for the full control effect.

SMILES | IL-1B inflam inh | ELG1 DNA repair | DT40 TDP1 CPT | HT1080NT lethal | HT1080 IDH1KD tx | TDP1 cell noCPT
CC(=O)N[C@@H]1C(O[C@H]2O[C@H](C(=O)O)C(O)[C@H](O)[C@H]2O)[C@H](O)[C@@H](CO)O[C@H]1O[C@@H]1C(C(=O)O)O[C@@H](O[C@H]2[C@H](O)[C@@H](CO)OC(O)[C@@H]2NC(C)=O)[C@H](O)[C@H]1O (some centres undefined) | x | x | -1.6% | x | x | 21.1µM*
CCCNC(=O)c1ccc2c(=O)c(O)c(-c3ccsc3)[nH]c2c1 | 97.1 | 4.4% | u | -23.5% | -24.8% | 18.4µM*
O=C(c1ccc(S(=O)(=O)N2CCCCCC2)cc1)N(c1ccccn1)C1CCCCC1 | 19.7 | u | u | 3.8% | -16.3% | u
OC(CN1CCc2ccccc2C1)c1ccccc1 (centres undefined) | 40.0 | 0.9% | -3.6% | 1.7% | 1.3% | 1.4%
Cc1c(CCOC(=O)C23CC4CC(CC(C)(C4)C2)C3)sc[n+]1Cc1ccccc1 | -26.1 | -24.4% | 4.11µM* | u | 23.1µM* | 2.91µM*
Cc1cnc2ccc(I)cc2c1/C=C/c1ccc(N(C)C)cc1 | x | x | u | x | x | 4.47µM*
Cc1ccc(/C=C/C(=O)NCCc2c[nH]c3ccccc23)o1 | -15.1 | 2.7% | -4.3% | -0.5% | -1.4% | -10.7%
Cc1cc(NC(=O)c2cccnc2Cl)ccc1NC(=O)c1cc2ccccc2o1 | -6.7 | u | 9.2µM* | -17.7% | -15.3% | 10.3µM*
O=C(Nc1ccc2nn(-c3ccc(F)cc3)nc2c1)c1cccnc1 | -0.1 | 14.2% | u | -4.7% | -5.0% | u
Cc1cc(NC(=O)CN2CCc3ccccc3C2)nc2c1c(=O)oc1ccccc12 | 3.2 | -12.3% | 20.6µM* | -4.1% | 1.0% | 18.4µM*
CCc1ccc(-c2cc3c(=O)n(CC(=O)NCCCN4CCN(C)CC4)ncn3n2)cc1 | -8.5 | u | -28.9% | u | u | 0.1%
C/C=C/C=N/Nc1nc(-c2ccc([N+](=O)[O-])cc2)cs1 | -25.1 | -0.1% | u | -9.3% | -11.5% | 23.1µM*
CCNc1ncc2nc(-c3cc(F)cc(F)c3)c(=O)n(CCOC)c2n1 | x | x | -14.8% | x | x | -5.0%
O=[N+]([O-])c1ccc(COc2ccc(CN3CCCCC3)cc2)cc1 | -1.7 | x | u | -0.4% | -2.8% | u
Cc1ccc2[nH]c(=O)c(CN(Cc3ccc4c(c3)OCO4)Cc3nnnn3C3CCCC3)cc2c1 | -55.8* | x | u | -2.0% | -1.5% | u
C/C(=N\NC(=O)c1c(Cl)cnn1C)c1ccc(NC(=O)c2ccc(Br)o2)cc1 | 22.3 | 0.0% | u | -9.8% | -1.3% | -16.6%
CC(=O)N1CCc2cc(C(=O)CN3CCC(C)CC3)ccc21 | 11.5 | 11.4% | u | 23.1% | 4.0% | -2.2%
CCn1c(SCC(=O)Nc2nc(-c3ccccc3)cs2)nnc1-c1ccccc1O | -22.3 | 20.6µM* | u | u | u | -20.4%
COc1cc(=O)n2c(c1C(=O)NCc1ccco1)CCN(Cc1cccc(C)n1)CC2 | x | x | 3.7%[9.04 µM] | x | x | 4.9%
CCOC(=O)c1c(-c2ccccc2)c(C(C)=O)c(=O)n(C)c1C | 7.1 | 7.2% | 3.7% | 10.2% | 10.7% | -2.3%
O=C(O)CCCC[C@@H]1SC[C@@H]2NC(=O)N[C@@H]21 | -106.1* | x | 2.9% | 6.6% | 4.6% | 0.1%
CCOC(=O)[C@@H]1[C@H]2COc3ccccc3[C@H]2N2C(=O)N(c3ccc(Br)cc3)C(=O)[C@]12C | -1.0 | 13.1% | u | -9.1% | -12.0% | u
COc1ccccc1C(=O)Nc1ccc(C(=O)/C=C/c2cccs2)cc1 | u | 5.0% | u | -21.8% | -18.5% | 18.4µM*
Cc1cc(C)c2ccccc2n1 | x | x | -2.3% | x | x | 1.5%
CN(c1ccc(OCCOc2ccccc2Cl)cc1)S(=O)(=O)c1ccccc1 | 12.6 | -12.1% | u | -4.2% | -9.7% | 2.91µM*
SMILES | IL-1B inflam inh | ELG1 DNA repair | DT40 TDP1 CPT | HT1080NT lethal | HT1080 IDH1KD tx | TDP1 cell noCPT
CCn1c(SCC(=O)N2CCN(c3ccccc3)CC2)nnc1-c1ccoc1C | -4.9 | 16.4µM* | -7.3% | -3.2% | -24.6% | -9.5%
CCCCC1CN(CCNC(=O)c2ccccn2)Cc2ccccc2O1 (centres undefined) | x | x | 10.9%[9.04 µM] | x | x | -4.3%
COc1ccc(NC(=O)c2cc(C3CCCCN3S(=O)(=O)c3ccc(F)cc3F)on2)c(C)c1 (centres undefined) | -19.4 | x | u | -1.5% | -20.0% | 14.6µM*
CC(C)(C)c1nc2ccccc2c2nnc(SCC(=O)Nc3nc4ccccc4s3)n12 | 13.6 | 1.5% | u | u | u | u
Cc1cc(Oc2ccccc2)nc(-c2ccccc2)n1 | 10.3 | u | -27.1% | -1.3% | -0.1% | -10.9%
COc1cc(OC)cc(C(=O)NCC(=O)N2CC=C(c3ccccc3)CC2)c1 | 14.3 | u | 3.26µM* | 16.4µM* | 13µM* | 4.61µM*
CCOc1ccc(CN2CCN(c3ncnc4scc(-c5ccccc5)c34)CC2)cc1 | 16.3 | 21.4% | u | 8.2% | -4.2% | 8.2µM*
O=C(O)c1c(Cl)c(Cl)c(Cl)c(Cl)c1C(=O)OCC1CCCO1 (centres undefined) | 13.4 | x | 5.9% | 3.0% | -0.7% | 11.6%
Cn1cccc1C(=O)NC(=O)COC(=O)c1ccc(S(C)(=O)=O)c([N+](=O)[O-])c1 | -95.4* | u | 3.98µM* | u | u | 4.47µM*
Cc1ccc(S(=O)(=O)N2CCC(C(=O)NC3CC(C)(C)NC(C)(C)C3)CC2)cc1C | 13.8 | -1.0% | -0.8% | -11.2% | -0.5% | -10.3%
O=S1(=O)CCOC[C@H](CC2CCCCC2)N1Cc1cccc(Cl)c1 | 14.8 | -12.2% | 14.1µM* | -26.5% | 0.3% | 11.2µM*
Cc1cc(C)c2c(CC(=O)Nc3ccc(S(=O)(=O)N4CCCC(C)C4)cc3)coc2c1 (centres undefined) | x | x | u | x | x | 23.1µM*
C[C@@H]1CN([C@@H](C)CO)C(=O)c2cc(NC(=O)CCC(F)(F)F)ccc2O[C@H]1CN(C)Cc1ccc(Cl)c(Cl)c1 | u | u | 20.6µM* | u | 23.1µM* | u
COC[C@@H]1CCCN1[C@@H]1CS(=O)(=O)N[C@H]1COCc1ccccc1 | 15.0 | x | -9.1% | 22.8% | 15.6% | -25.7%
CS(=O)(=O)c1ccc(C(=O)OCC(=O)NC23CC4CC(CC(C4)C2)C3)cc1[N+](=O)[O-] | -106.7* | 23.3% | u | u | -21.5% | u
Cc1sc2ncnc(N3CCN(Cc4ccccc4)CC3)c2c1-c1ccccc1 | -56.0* | u | u | 3.5% | 12.8% | u
O=C(NCC(c1cccnc1)N1CCc2ccccc2C1)C(=O)Nc1cccc(Cl)c1 (centres undefined) | x | x | 20.6µM* | x | x | 18.4µM*
